“And” between values parts separate entries of the source, which are not always exact repeats. Equal values may be shown once. Inconclusive results are not listed. The source made the active and inactive calls. Unless noted, calls come from the whole dose curve.

Here are results for nine compounds from PubChem BioAssay (NCATS).

Test [1] deals with Estrogen receptor (Homo sapiens) (UniProt P03372). Nature of the test: qHTS assay for small molecule antagonists of estrogen receptor alpha signaling (AID 588513; active = well fitted curve in the direction sought with a large enough effect in the signal ratio, with a control signal flat, not every such curve was filed as active; the % refers to the signal ratio; note: % is set by controls: 0 for no effect and ±100 for the full control effect). The essentials: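 ER-alpha-UAS-bla GripTite HEK 293 cells in medium with 2% charcoal/dextran-treated FBS were preincubated 4 h at 37 C, dosed with compound (1:2 titration), stimulated with 0.5nM 17-beta-estradiol for 18 h, then read by CCF4 beta-lactamase fluorescence.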
Estrogen receptor (Homo sapiens), sequence (P03372 whole entry, looked up): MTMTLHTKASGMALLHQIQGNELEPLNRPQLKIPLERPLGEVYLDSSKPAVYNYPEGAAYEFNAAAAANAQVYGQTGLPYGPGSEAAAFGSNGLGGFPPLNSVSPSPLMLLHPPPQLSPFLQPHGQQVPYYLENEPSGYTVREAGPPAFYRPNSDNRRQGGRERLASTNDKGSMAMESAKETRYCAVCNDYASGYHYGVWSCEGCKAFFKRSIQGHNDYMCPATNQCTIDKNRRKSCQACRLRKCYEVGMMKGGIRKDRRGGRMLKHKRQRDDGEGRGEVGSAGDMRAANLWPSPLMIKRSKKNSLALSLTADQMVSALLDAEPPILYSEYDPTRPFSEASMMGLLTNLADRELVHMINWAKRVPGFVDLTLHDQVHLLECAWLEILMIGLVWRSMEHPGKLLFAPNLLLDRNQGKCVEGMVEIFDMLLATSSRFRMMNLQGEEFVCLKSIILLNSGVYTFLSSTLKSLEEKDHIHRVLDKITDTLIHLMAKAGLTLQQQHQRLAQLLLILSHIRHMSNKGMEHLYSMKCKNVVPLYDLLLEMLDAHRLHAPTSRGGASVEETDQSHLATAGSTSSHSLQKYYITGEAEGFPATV
On the technique in general: In qHTS, concentration-response curves come from the screen itself.

Test [2] is described as follows: qHTS assay for small molecule agonists of the antioxidant response element (ARE) signaling pathway (AID 651741; active = well fitted activation curve with a large enough effect in the signal ratio; the % refers to the signal ratio; note: potency is the fitted concentration of half-maximal effect). The essentials: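 Compounds in DMSO are pinned onto HepG2 ARE-bla cells (2,000/well) that were preincubated 5 h; plates stay 16 h at 37 C, then beta-lactamase activity is detected with LiveBLAzer B/G substrate by fluorescence.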
Test [3] can be described thus: Cell Viability - HepG2 (AID 433).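 Note: potency is the fitted concentration of half-maximal effect; potency for ATP loss meaning cytotoxicity.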 The following applies: qHTS. The essentials: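 HepG2 hepatocellular carcinoma cells (1500/well) were treated with compounds for 40 h at 37 °C in complete medium; intracellular ATP was read by CellTiter-Glo luminescence. Data were normalized to DMSO and 100 uM tamoxifen, and AC50 came from Hill fits.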
Test [4] has as its target Bile acid receptor (Homo sapiens) (UniProt Q96RI1). Kind of test: qHTS assay for small molecule agonists of farnesoid X receptor signaling (AID 588527).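 Note: 0% = vehicle basal and 100% = reference agonist.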 The note with it: HEK293T FXR-UAS-bla, beta-lactamase ratio, 16 h; stronger effect = higher value. The gist of the method:
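Read-out: beta-lactamase reporter fluorescence with CCF4 substrate in GeneBLAzer FXR-UAS-bla HEK293T cells, after 16 h compound exposure at 37 C. Response scaled between DMSO basal (0%) and chenodeoxycholic acid at 100 uM (100%).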

Test [5] concerns the target Glucocorticoid receptor (Homo sapiens) (UniProt P04150). Nature of the test: qHTS assay for small molecule agonists of glucocorticoid receptor signaling (AID 588532; active = well fitted curve in the direction sought with a large enough effect in the signal ratio, with a control signal flat; the % refers to the signal ratio;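 note: 100% = dexamethasone at 0.1 µM and 0% = DMSO only wells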). The note with it: HeLa MMTV-bla, beta-lactamase ratio, agonist, 18 h; stronger effect = higher value; percent of dexamethasone control, DMSO zero. The gist of the method:
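Titration series, up to 92 uM, applied to GRE-bla HeLa cells for 18 h at 37 C. Detection by CCF4 FRET substrate after 2 h at RT.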

Test [6] can be described thus: qHTS assay for small molecule antagonists of peroxisome proliferator-activated receptor delta signaling (AID 588535; active = well fitted inhibition curve with a large enough effect in the signal ratio, with a control signal flat, not every such curve was filed as active; the % refers to the signal ratio;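 for max response: cells co-treated with a PPAR-delta agonist as stimulator during compound exposure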). The note with it: HEK293T PPARd-UAS-bla, beta-lactamase FRET ratio, 18 h; 460 nm channel. The essentials:
(§1)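 Reporter: UAS-bla under PPAR-delta response element, HEK293T host. Medium: 2% charcoal/dextran FBS. Dosing: titration, 18 hrs, 37 C. Detection: CCF4, 2 hrs RT, 405 ex/460 and 530 em.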

Test [7] has as its target Peroxisome proliferator-activated receptor delta (Homo sapiens) (UniProt Q03181). The description is as above. The gist of the method: as §1
Test [8] concerns the target Mitogen-activated protein kinase 10 (Mus musculus) (UniProt Q61831). Kind of test: JNK3 AlphaScreen Assay (AID 530; active = well fitted curve in either direction with a large enough effect, not every such curve was filed as active;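 note: kinase came from lysate of stimulated human HepG2 cells; signal reports phosphorylation of biotinylated GST-cJun 1-79 at Ser73 with 10 µM ATP; % is set by controls: 0 for no effect and ±100 for the full control effect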). The gist of the method:
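Inhibitors reduce antibody binding to phosphorylated biotin-cJun, lowering AlphaScreen luminescence. Lysates from HepG2 cells pre-activated by IL-1beta plus TNF-alpha supplied JNK3; compounds were titrated.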

The nature of test [9]: MultiTox-Fluor Cytotoxicity Assay - LYMP1-002 - Dead Cells (AID 960; active = well fitted curve in the direction sought with a large enough effect; an effect the other way counts as inactive or inconclusive; note: nearly all actives have a fitted effect of over 60% in size; note: potency is the fitted concentration of half-maximal effect). The gist of the method:
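LYMP1-002 cells 2500/well; 5 hr 37 C pre-incubation; compound 16 hr 37 C; MultiTox-Fluor reagent 60 min RT; dead-cell fluor Ex/Em 485/520. Norm. to DMSO (0%) vs 15 uM tetraoctylammonium bromide (100%); Hill AC50.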

Test [10] addresses Vitamin D3 receptor (Homo sapiens) (UniProt P11473). Nature of the test: qHTS assay for small molecule agonists of vitamin D receptor signaling (AID 588543).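 Note: 0% = DMSO basal and 100% = reference agonist control.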 The essentials: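 GeneBLAzer VDR-UAS-bla HEK293T cells in 2% charcoal-stripped FBS medium were dosed with compound titrations for 16 h at 37 °C; CCF4 β-lactamase readout (405 nm ex, 460/530 nm em). EC50 and efficacy from Hill fits, normalized to 50 nM calcitriol (100%) and DMSO (0%).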

Test [11] is described as follows: qHTS assay for small molecule activators of the nuclear factor-kappa B (NF-kB) signaling pathway (AID 651749; active = well fitted activation curve with a large enough effect in the signal ratio; the % refers to the signal ratio; note: % of control where 0% means no effect). The note with it: NF-kB-bla ME-180 cells, beta-lactamase FRET ratio, 16 h; stronger effect = higher value. The gist of the method: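 Screening used 2,000 ME-180 reporter cells per well exposed to pinned compound (23 nL) or DMSO; after 16 hr at 37C, beta-lactamase expression under NF-kB control was assessed through FRET.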

Test [12] is described as follows: qHTS assay for small molecule disruptors of the mitochondrial membrane potential - 5 hr assay (AID 651755). Note: nearly all actives have a fitted effect of over 40% in size. Note: potency is the fitted concentration of half-maximal effect. The essentials: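 HepG2 cells, attached overnight at 37C, were exposed to compound or DMSO for 5 hr at 37C, 5% CO2. Mito-MPS dye was then added for 30 min, and fluorescence read at 490/535 nm (monomers) and 540/590 nm (aggregates).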
In test [13] the target is Tumor necrosis factor (Homo sapiens) (UniProt P01375). Nature of the test: qHTS assay to identify small molecules that stimulate Tumor Necrosis Factor-alpha (TNF-alpha) secretion (AID 651757; active = well fitted curve in the direction sought with a large enough effect in the signal ratio; the % refers to the signal ratio; note: 0% is about no effect). The gist of the method:
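Read-out is HTRF, a TR-FRET sandwich of cryptate- and XL665-labeled anti-TNF-alpha antibodies detecting cytokine secreted by THP-1 cells. Cells had been incubated with test compounds at 37 C for 17 hrs beforehand.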

Test [14] deals with Nuclear receptor ROR-gamma (Homo sapiens) (UniProt P51449). Kind of test: qHTS assay for small molecule antagonists of the retinoid-related orphan receptor gamma (ROR-gamma) signaling pathway (AID 651802; active = well fitted curve in the direction sought with a large enough effect; an effect the other way counts as inactive or inconclusive; note: nearly all actives have a fitted effect of over 60% in size; note: potency is the fitted concentration of half-maximal effect). The essentials: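 CHO, TET-inducible ROR + RORE-LUC reporter, 1536-well qHTS. Compound pinned, doxycycline added, 16hr 37C/5% CO2. ONE-Glo, 30 min RT, luminescence; signal drop scored as antagonism.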
Nuclear receptor ROR-gamma (Homo sapiens), sequence (P51449 whole entry, looked up): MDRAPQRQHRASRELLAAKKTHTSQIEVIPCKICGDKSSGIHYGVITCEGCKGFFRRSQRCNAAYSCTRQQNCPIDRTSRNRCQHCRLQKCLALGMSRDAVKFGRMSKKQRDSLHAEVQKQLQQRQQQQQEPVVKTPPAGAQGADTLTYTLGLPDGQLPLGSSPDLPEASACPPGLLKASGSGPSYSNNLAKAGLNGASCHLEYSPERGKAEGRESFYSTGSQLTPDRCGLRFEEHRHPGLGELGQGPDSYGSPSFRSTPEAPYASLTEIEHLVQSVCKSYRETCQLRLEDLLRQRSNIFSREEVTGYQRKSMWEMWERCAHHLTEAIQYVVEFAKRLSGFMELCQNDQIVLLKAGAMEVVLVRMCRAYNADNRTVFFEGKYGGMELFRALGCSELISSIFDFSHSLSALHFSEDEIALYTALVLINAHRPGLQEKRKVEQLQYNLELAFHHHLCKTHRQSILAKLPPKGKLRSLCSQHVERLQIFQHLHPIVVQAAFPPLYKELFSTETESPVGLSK

The nature of test [15]: Cell Viability - Jurkat (AID 426;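 active = dose-dependent loss of cell ATP signal giving a full or clear fitted curve, ranked by lower potency value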; note: potency is the fitted concentration of half-maximal effect). The note with it: qHTS. The essentials: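 qHTS, 1536-well; Jurkat E6-1, 5000 cells/well, complete medium; cpd 40 hr, 37 °C; CellTiter-Glo 20 min RT; luminescence. AC50 by Hill fit.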
A short description of test [16]: Cell Viability - LYMP2-024 (AID 988; active = well fitted curve in the direction sought with a large enough effect; an effect the other way counts as inactive or inconclusive; note: nearly all actives have a fitted effect of over 60% in size; note: potency is the fitted concentration of half-maximal effect;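 for activity change, negative = cytotoxicity: plate controls were DMSO only for no effect and 92 µM tetraoctylammonium bromide for full effect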). The gist of the method: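 Steps: seed 2500 cells/well, 5 hr 37 C; add compound, 24 hr 37 C; add CellTiter-Glo, 30 min room temperature; read luminescence. AC50 derived by Hill modelling of concentration-dependent ATP loss.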
The target in test [17] is Peroxisome proliferator-activated receptor gamma (Homo sapiens) (UniProt P37231). Kind of test: qHTS assay for small molecule agonists of peroxisome proliferator-activated receptor gamma signaling (AID 588536; active = well fitted curve in the direction sought with a large enough effect in the signal ratio, with a control signal flat, not every such curve was filed as active; the % refers to the signal ratio;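 note: 0% = DMSO basal wells and 100% = rosiglitazone at 2 µM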). The gist of the method: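 Test agents, titrated, stimulated HEK293 UAS-bla cells overnight (16 h, 37 C). Substrate CCF4 was then added for two hours at room temperature before fluorescence reading.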
Peroxisome proliferator-activated receptor gamma (Homo sapiens), sequence (P37231 whole entry, looked up): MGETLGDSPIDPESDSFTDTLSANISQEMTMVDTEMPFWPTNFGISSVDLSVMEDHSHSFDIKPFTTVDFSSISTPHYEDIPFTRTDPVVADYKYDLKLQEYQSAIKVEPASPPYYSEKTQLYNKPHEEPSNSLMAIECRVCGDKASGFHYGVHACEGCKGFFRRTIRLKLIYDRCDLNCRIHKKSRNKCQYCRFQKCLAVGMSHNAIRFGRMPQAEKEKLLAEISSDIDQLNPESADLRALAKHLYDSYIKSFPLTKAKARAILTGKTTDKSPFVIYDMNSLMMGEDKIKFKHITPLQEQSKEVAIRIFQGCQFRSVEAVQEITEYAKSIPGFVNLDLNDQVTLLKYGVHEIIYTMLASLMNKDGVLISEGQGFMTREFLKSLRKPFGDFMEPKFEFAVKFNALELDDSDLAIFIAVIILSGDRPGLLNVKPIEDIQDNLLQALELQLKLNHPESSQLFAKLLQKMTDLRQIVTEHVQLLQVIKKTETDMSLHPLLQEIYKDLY

Test [18] has the same target. Nature of the test: qHTS assay for small molecule antagonists of peroxisome proliferator-activated receptor gamma signaling (AID 588537; active = well fitted inhibition curve with a large enough effect in the signal ratio, with a control signal flat, not every such curve was filed as active; the % refers to the signal ratio;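 note: reporter cells co-stimulated with 50 nM rosiglitazone agonist during compound treatment; % of control where 0% means no effect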). The gist of the method: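 We seeded GeneBLAzer HEK293 reporter cells at 3000 per well, allowed 6-6.5 h attachment at 37 C, then co-treated with test compound titrations and 50 nM rosiglitazone overnight (16 h). Inhibition was quantified from 460/530 nm emission ratios.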

A short description of test [19]: Cell Viability - NIH 3T3 (AID 541; active = well fitted curve in the direction sought with a large enough effect; an effect the other way counts as inactive or inconclusive;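 note: plate controls were DMSO alone for no effect and tamoxifen positive control for full effect; nearly all actives have a fitted effect of over 25% in size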). The note with it: NIH 3T3 cell viability, qHTS; activity change, negative = cytotoxicity: at 92.2 µM (top of the series). The essentials:
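Luminescent ATP signal (CellTiter-Glo) served as the viability read-out after NIH 3T3 cells were exposed to compounds over a concentration range for 40 hr at 37 °C. Hill-equation modelling of concentration-response data gave AC50.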

The target in test [20] is Glucocorticoid receptor (Homo sapiens) (UniProt P04150). Nature of the test: qHTS assay for small molecule antagonists of glucocorticoid receptor signaling (AID 588533; active = well fitted inhibition curve with a large enough effect in the signal ratio, with a control signal flat, not every such curve was filed as active; the % refers to the signal ratio;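 note: cells stimulated with 2 nM dexamethasone as agonist; % is set by controls: 0 for no effect and ±100 for the full control effect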). The essentials:
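Antagonist-mode qHTS: compound titrations added to GRE-bla HeLa cells, then dexamethasone 2 nM final; 18 h, 37 C. CCF4 FRET fluorescence normalized to dexamethasone and DMSO; IC50 from Hill fit.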

Glucocorticoid receptor (Homo sapiens), sequence (P04150 whole entry, looked up): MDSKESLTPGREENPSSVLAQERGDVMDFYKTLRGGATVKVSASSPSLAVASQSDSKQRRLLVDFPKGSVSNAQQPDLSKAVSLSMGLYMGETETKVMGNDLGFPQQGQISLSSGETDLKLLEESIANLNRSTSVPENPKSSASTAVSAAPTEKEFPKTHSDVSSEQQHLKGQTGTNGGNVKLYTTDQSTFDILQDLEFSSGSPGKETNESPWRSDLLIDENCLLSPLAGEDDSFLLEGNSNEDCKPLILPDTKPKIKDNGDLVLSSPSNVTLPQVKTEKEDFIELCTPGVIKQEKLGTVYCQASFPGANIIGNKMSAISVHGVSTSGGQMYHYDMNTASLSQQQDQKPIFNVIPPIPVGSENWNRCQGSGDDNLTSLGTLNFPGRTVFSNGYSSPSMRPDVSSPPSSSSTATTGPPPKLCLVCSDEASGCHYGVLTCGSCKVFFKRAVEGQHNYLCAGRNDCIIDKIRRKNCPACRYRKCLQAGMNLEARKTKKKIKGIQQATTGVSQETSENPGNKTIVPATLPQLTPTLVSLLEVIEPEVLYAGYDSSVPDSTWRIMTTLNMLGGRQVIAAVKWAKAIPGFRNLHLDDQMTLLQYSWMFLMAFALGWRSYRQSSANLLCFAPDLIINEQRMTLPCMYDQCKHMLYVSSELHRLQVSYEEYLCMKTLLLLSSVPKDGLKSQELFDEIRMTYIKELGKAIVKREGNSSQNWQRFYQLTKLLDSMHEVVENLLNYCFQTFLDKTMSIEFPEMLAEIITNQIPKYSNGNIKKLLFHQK
Tumor necrosis factor (Homo sapiens), sequence (P01375 whole entry, looked up): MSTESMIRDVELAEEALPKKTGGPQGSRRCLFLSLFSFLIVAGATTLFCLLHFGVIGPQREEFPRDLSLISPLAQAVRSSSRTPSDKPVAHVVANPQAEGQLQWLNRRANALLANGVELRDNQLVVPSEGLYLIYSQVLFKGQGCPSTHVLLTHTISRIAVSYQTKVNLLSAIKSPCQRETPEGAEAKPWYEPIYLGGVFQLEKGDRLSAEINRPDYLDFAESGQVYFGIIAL
Bile acid receptor (Homo sapiens), sequence (Q96RI1 whole entry, looked up): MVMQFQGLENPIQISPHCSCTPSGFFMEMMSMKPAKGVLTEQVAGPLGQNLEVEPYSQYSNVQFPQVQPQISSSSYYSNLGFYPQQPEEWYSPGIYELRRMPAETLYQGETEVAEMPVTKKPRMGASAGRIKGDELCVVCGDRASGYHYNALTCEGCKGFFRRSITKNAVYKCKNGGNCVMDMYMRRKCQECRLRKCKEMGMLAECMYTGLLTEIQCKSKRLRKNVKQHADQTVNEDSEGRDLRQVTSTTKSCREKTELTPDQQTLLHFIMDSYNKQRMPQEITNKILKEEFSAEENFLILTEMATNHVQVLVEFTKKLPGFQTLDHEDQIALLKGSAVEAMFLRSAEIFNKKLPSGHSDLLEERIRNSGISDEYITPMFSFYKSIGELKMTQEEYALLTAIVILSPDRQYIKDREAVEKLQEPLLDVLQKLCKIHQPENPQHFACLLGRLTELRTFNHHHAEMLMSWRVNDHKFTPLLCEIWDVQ
Vitamin D3 receptor (Homo sapiens), sequence (P11473 whole entry, looked up): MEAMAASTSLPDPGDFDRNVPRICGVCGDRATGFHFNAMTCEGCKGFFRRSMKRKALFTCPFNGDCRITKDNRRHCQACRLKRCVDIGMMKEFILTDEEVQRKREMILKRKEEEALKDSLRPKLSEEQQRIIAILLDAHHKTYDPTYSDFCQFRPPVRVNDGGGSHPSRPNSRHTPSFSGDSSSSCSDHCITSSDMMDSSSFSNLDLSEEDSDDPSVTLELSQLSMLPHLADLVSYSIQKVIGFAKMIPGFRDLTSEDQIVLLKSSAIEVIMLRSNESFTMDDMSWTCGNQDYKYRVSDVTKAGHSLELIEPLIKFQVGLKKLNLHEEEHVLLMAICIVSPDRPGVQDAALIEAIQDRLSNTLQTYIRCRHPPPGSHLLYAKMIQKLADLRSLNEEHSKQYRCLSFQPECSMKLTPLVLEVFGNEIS
Peroxisome proliferator-activated receptor delta (Homo sapiens), sequence (Q03181 whole entry, looked up): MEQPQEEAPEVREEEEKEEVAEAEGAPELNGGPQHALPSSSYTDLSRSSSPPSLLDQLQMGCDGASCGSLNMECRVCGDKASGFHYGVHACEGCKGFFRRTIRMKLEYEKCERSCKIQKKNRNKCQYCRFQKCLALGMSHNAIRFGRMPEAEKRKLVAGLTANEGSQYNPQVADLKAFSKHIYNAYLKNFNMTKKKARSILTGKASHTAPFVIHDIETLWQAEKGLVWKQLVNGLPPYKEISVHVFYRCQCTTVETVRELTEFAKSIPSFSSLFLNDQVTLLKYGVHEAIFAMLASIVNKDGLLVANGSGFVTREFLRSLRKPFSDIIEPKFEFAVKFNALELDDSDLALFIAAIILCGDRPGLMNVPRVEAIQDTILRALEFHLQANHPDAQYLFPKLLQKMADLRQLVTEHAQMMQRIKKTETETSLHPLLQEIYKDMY

Turning to `c1ccc2c(c1)-c1cccc3c1c-2cc1ccccc13`, the Potency result in test [1] is “inactive”. The Potency in [2] was 10.6 µM (active) and 6.11 µM (active).

Turning to `CN(C)c1ccc(N=Nc2ccccc2)cc1`, the Potency is > 92 µM (inactive) in [3] and 37.6 µM (active) in test [2]. Moreover, the activation in test [4] was -4.32% (inactive); in test [5], 0.929% (inactive). For the same compound, the max response in test [6] was -40.3%. The compound was called inactive in test [7].

Turning to `Oc1cc(Cl)c(Cl)c(Cl)c1`, the figures for the Potency in [3], in [12] and in test [14] were 59.9 µM (active), 37.6 µM (active) and 13.3 µM (active), respectively. Moreover, the Potency entry in [8] and in test [9] was “inactive” each time. Moreover, the activation is 3.7% (inactive) in test [4], 5.15% (inactive) in test [5] and -0.357% (inactive) in test [11]. Moreover, the compound was classed as inactive in test [10] and in test [13].

In the case of `Nc1ccc(-c2ccc(N)c(Cl)c2)cc1Cl`, the Potency was 19 µM (active) in [15]; > 92 µM (inactive) in test [3]; 25.1 µM (active) in test [9]; 5.31 µM (active) and 12.2 µM (active) in test [2]; 37.6 µM (active) in test [12]. Further, the Potency entry in test [8], in [16] and in [18] was “inactive” each time. Also, the activation in [5] was -5.3% (inactive) and -4.62% (inactive). The result in test [17] and in [10] was inactive.

In the case of `O=[N+]([O-])c1cccc(CCl)c1`, the Potency result in test [8] and in test [12] was “inactive” throughout. Besides, in [19], the activity change, negative = cytotoxicity was -132% (active). Besides, the activation in [5] was 5.78% (inactive); in test [11], 1.19% (inactive). Moreover, the outcome in [20] was inactive. Also, the Potency is 42.2 µM (active) in test [2] and 33.5 µM (active) in test [14].

With `Clc1ccc(C(c2ccccc2Cl)C(Cl)(Cl)Cl)cc1` (configuration not stated), the Potency in test [3] is > 92 µM (inactive); in [2] it was 75 µM (active) and 61.1 µM (active). In addition, the activation in test [5] is 1.13% (inactive); in test [11], 3.52% (inactive) and 5.2% (inactive). The compound was called inactive in test [20] and in [17]. Further, the Potency entry in test [18] is “inactive”.

As to `[C-]1=CC=CC1.[C-]1=CC=CC1.[Cl-].[Cl-].[Ti+4]`, the Potency in test [15] is 55.7 µM (active). The Potency result in test [8] and in [9] was “inactive” throughout. Moreover, the activity change, negative = cytotoxicity in [19] was -86.5% (active). In addition, the outcome in test [13] was inactive.

As to `BrCC(Br)(Br)Br`, the Potency in test [3] is > 92 µM (inactive); in test [16], 12.6 µM (active); in test [2], 29.8 µM (active). Besides, the Potency result in test [8], in test [9], in [1] and in test [12] was “inactive” throughout. Besides, the activation in [4] is -2.57% (inactive); in test [11] it was 0.84% (inactive). Further, the call in test [17] and in test [13] was inactive.

Take `c1ccc2c(c1)ccc1cc3c(ccc4ccccc43)cc12`: the Potency in test [2] was 2.37 µM (active). In addition, the Potency entry in test [14] was “inactive”.
